How the values were obtained:
Details in all cases: concentration: 1 μM, replicates: in singlicate; n = 1
[1] = tested on: CLK2
[2] = tested on: CLK3
[3] = tested on: CLK4
[4] = tested on: CSF1R-autoinhibited
[5] = tested on: CSF1R
[6] = tested on: CSK
[7] = tested on: CSNK1A1L
[8] = tested on: CSNK1A1
[9] = tested on: CSNK1D
[10] = tested on: CSNK1E
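Also: KINOMEscan kinase panel screen.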

Row | Compound | %Inh [1] [%] | %Inh [2] [%] | %Inh [3] [%] | %Inh [4] [%] | %Inh [5] [%] | %Inh [6] [%] | %Inh [7] [%] | %Inh [8] [%] | %Inh [9] [%] | %Inh [10] [%]
1 | COc1cccc(NC(=O)NC2CCN(c3ccnc(Nc4cc(OC)c(OC)c(OC)c4)n3)C2)c1 (centres unmarked) [GSK1379763] | 11 | 0 | 0 | 6 | 34 | 15 | 0 | 0 | 0 | 0
2 | COc1cc2c(cc1OCCN1CCNCC1)ncc1c3ccc(C#N)cc3[nH]c21 | 86 | 27 | 91.7 | 98.4 | 51 | 12 | 0 | 40 | 8 | 0
3 | Cl.NC(=O)c1cccc(Nc2nccc(Nc3ccc(Oc4c(Cl)cccc4Cl)c(Cl)c3)n2)c1 [GW659009] | 0 | 0 | 34 | 0 | 10 | 0 | 0 | 13 | 0 | 0
4 | CCn1c(-c2nonc2N)nc2c(C#CC(C)(C)O)ncc(OCCCCN)c21.O=C(O)C(F)(F)F.O=C(O)C(F)(F)F [GSK507274] | 69 | 11 | 43 | 0 | 21 | 0 | 18 | 19 | 29 | 38
5 | O=C(Nc1n[nH]c2nc(-c3ccc(O)cc3)ccc12)C1CC1 [SB-710363] | 21 | 10 | 15 | 0 | 0 | 0 | 10 | 0 | 0 | 12
6 | Cc1ccc(C)c(NC(=O)NC2CCN(c3ccnc(Nc4ccc(F)cc4)n3)C2)c1 (centres unmarked) [GSK1379720] | 0 | 0 | 0 | 25 | 0 | 0 | 0 | 0 | 6 | 11
7 | CN(c1ccc(NC(=O)Nc2cc(C(F)(F)F)ccc2F)cc1)c1ccnc(Nc2ccc(S(N)(=O)=O)cc2)n1 [GW809893] | 13 | 0 | 16 | 0 | 25 | 9 | 9 | 15 | 0 | 1
8 | Clc1ccc(-c2nn3ncccc3c2-c2ccnc(Nc3ccc4c(c3)OCCO4)n2)cc1 [GW829116] | 0 | 0 | 0 | 0 | 87 | 0 | 17 | 77 | 94 | 98.6
9 | COc1cc(Nc2ncc3c(C)nc(-c4cc5ccccc5[nH]4)n3n2)cc(OC)c1OC [GW869516] | 75 | 36 | 43 | 0 | 0 | 13 | 0 | 30 | 0 | 15
10 | COc1cc(Nc2nccc(N3CCC(NC(=O)c4cc5ccccc5s4)C3)n2)cc(OC)c1OC (centres unmarked) [GSK1379760] | 0 | 0 | 13 | 23 | 18 | 0 | 0 | 41 | 10 | 0
11 | O=c1[nH]cc(-c2ccc(N3CCOCC3)cc2)c2sc(-c3cn[nH]c3)cc12 [GSK2276055] | 76 | 37 | 89 | 0 | 33 | 7 | 44 | 73 | 84 | 94.4
12 | CN1CCN(Cc2cccc(-c3ccc4c(Nc5ccc(Oc6ccccc6)cc5)ccnc4c3)c2)CC1 [GW578342] | 6 | 0 | 0 | 43 | 5 | 76 | 0 | 0 | 0 | 2
13 | COCCOCCOc1cc2ncc3c4ccc(C#N)cc4[nH]c3c2cc1OC | 67 | 14 | 76 | 97.4 | 50 | 10 | 8 | 5 | 0 | 2
14 | Cc1cccc(Nc2nc(N[C@H]3CCNC3)ncc2C(N)=O)c1.Cl [GSK2197149] | 71 | 37 | 33 | 0 | 87 | 0 | 78 | 75 | 67 | 86
15 | Cc1occc1-c1ncc(OC[C@@H](N)Cc2c[nH]c3ccccc23)cc1-c1ccc2[nH]nc(C)c2c1.O=C(O)C(F)(F)F [GSK682037] | 63 | 25 | 9 | 0 | 1 | 0 | 97.3 | 97 | 97.8 | 99.9
16 | Nc1ncnc2c1nc(-c1ccccc1)n2-c1ccccc1 [SKF-97293] | 28 | 25 | 20 | 22 | 7 | 22 | 0 | 0 | 10 | 23
17 | Cc1ccc(S(=O)(=O)Nc2ccc(Nc3nccc(Nc4cccc5[nH]ncc45)n3)cc2)cc1 [GSK581271] | 0 | 13 | 87 | 0 | 22 | 0 | 5 | 0 | 46 | 36
18 | COc1cccc(C(=O)Nc2cccc(Oc3ccc4nc(NC(=O)C5CC5)cn4n3)c2)c1 | 16 | 5 | 0 | 94.2 | 100 | 17 | 17 | 29 | 1 | 19
19 | COc1ccc(Nc2nccc(N3CCC(NC(=O)Nc4cccc(OC)c4)C3)n2)cc1 (centres unmarked) [GSK1379742] | 0 | 39 | 9 | 0 | 0 | 0 | 19 | 0 | 1 | 34
20 | Cc1ccc(C(=O)Nc2ccc(Nc3ccnc4cc(-c5nccs5)ccc34)cc2O)cc1.Cl [GW494702] | 0 | 0 | 0 | 44 | 20 | 30 | 14 | 0 | 97.1 | 8
21 | Cn1cc(-c2ccc3c(c2)CCN3C(=O)Cc2cccc(F)c2)c2c(N)ncnc21 [GSK2603358] | 0 | 0 | 39 | 26 | 94.7 | 14 | 5 | 0 | 20 | 77
22 | Cl.Cl.NCC(NC(=O)c1cc(-c2ccccc2)c(-c2ccnc3[nH]ccc23)s1)c1ccccc1 (centres unmarked) [GSK1321561] | 0 | 49 | 19 | 0 | 0 | 0 | 97.1 | 95.7 | 98 | 99.9
23 | Cc1ccc(F)c(C(=O)Nc2cccc(-c3nn4ccccc4c3-c3ccnc(Nc4cccc(F)c4)n3)c2)c1F [GSK361061] | 0 | 0 | 14 | 0 | 98.8 | 39 | 21 | 41 | 35 | 54
24 | O=C(Nc1cccc(-c2nn3ccccc3c2-c2ccnc(Nc3cccc(F)c3)n2)c1)c1c(F)ccc(F)c1Cl [GSK357952] | 0 | 0 | 11 | 0 | 93.3 | 20 | 7 | 2 | 0 | 40
25 | O=C(Nc1cccc(Oc2ccc3nc(NC(=O)C4CC4)cn3n2)c1)c1ccccc1C(F)(F)F | 73 | 32 | 0 | 88 | 100 | 11 | 0 | 24 | 0 | 20
26 | C[C@@H]1CC[C@@H](C(=O)Nc2ccccc2)CN1c1cc(-c2ccc3c(N)n[nH]c3c2)nc(N)n1 [GSK2286062] | 13 | 0 | 16 | 10 | 0 | 0 | 6 | 0 | 20 | 0
27 | CC(C)c1nc(-c2cccc(NS(=O)(=O)c3c(F)cccc3F)c2F)c(-c2ccnc(Nc3ccc(N4CCOCC4)nc3)n2)s1 [GSK2008607] | 0 | 0 | 0 | 0 | 86 | 98 | 0 | 0 | 0 | 4
28 | COc1ccc(Nc2nccc(NCCNC(=O)c3cc4ccccc4s3)n2)cc1 [GSK1379896] | 0 | 0 | 0 | 0 | 0 | 0 | 0 | 0 | 8 | 16
29 | CCS(=O)(=O)c1ccc(OC)c(Nc2nccc(-c3c(-c4cccc(NC(=O)c5c(F)cccc5F)c4)nn4ncccc34)n2)c1 [GSK326180] | 0 | 9 | 21 | 0 | 24 | 17 | 0 | 0 | 7 | 35
